Measles CPE: compounds protecting cells from measles virus cytopathic effect, primary screen, measles RdRp inhibitor project, single point, MLSMR library, absorbance | protection (pct of control), % at 4 µM | AID 841, 2007 | Measles virus-infected cells, CPE protection | 140,000 compounds, 1.5% hits; in the data active = protection mostly above about 24%, no sharp cut-off; inactive = mostly below about 26%
F-actin modifier: modifiers of F-actin cytoskeleton organization, primary screen, imaging, HUVEC, phalloidin staining, high-content imaging; HUVEC TNFa F-actin phalloidin imaging; inhibition, % at 2 µM; 91,000 compounds, 0.18% hits;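 active = inhibition above the batch mean plus 3 SD and confirmed as a hit by visual image inspection, cut at about 30% in these data, passing the limit was not always enough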
The depositor's hits bear a star. Sampled rows, rich in hits. Any-hit rate of the full collection: about 1.5%.

For COC(=O)c1c(C(=O)OC)c(C)n(Cc2ccco2)c1C the results were Measles CPE 9 and F-actin modifier -9.
For CC1=C(C(=O)OCCNC(=O)c2ccccc2O)C(c2ccccc2[N+](=O)[O-])C(C(=O)OCC2CCCO2)=C(C)N1 (stereo unspecified) the results were Measles CPE 5.
For CCCCNC(=O)COc1ccccc1C(=O)c1cc(C#N)c(=O)n(CCOC)c1 the results were Measles CPE 42*.
Screening Cc1c(C(=O)OC(C)C)nnn1-c1nonc1N returned Measles CPE 5 and F-actin modifier -14.
Screening CCOC(=O)/C(C#N)=C1/C=C(C)NC(c2ccccc2O)=N1 returned Measles CPE 16 and F-actin modifier -24.
O=C(CCSCc1ccc(Cl)cc1)NC1CCCC1 was read as Measles CPE 15.
For Cn1nc(C(=O)NCc2cccnc2)c2ccccc2c1=O the results were Measles CPE 6 and F-actin modifier -2.
Cc1oc(-c2ccccc2Cl)nc1CSCC(=O)N1CCCC1 was read as Measles CPE 44* and F-actin modifier -15.
`Cc1csc2nc(CSc3ccc(Cl)cc3)cn12` gave Measles CPE 9 and F-actin modifier -11.
For COC(=O)C1=C(C)Nc2c(c(=O)n(C)c(=O)n2C)C1c1ccc(Cl)cc1 (stereo unspecified) the results were Measles CPE 9.
For CS(=O)(=O)Oc1ccc(Br)cc1/C=C1/N=C(c2ccco2)OC1=O the results were Measles CPE 8.
`CCSC(=O)N(CC)CC(=O)Nc1c(CC)cccc1CC` gave Measles CPE 32* and F-actin modifier 4.
Nn1c(SCC(=O)Nc2ccc3c(c2)OCCO3)nnc1C(F)(F)F was read as Measles CPE 13 and F-actin modifier 34*.
CNC(=O)c1[nH]cnc1C(=O)Nc1ccc(C)cc1 was read as Measles CPE 15 and F-actin modifier 14.
For CCOc1ccccc1OCCCNCc1ccco1 the results were Measles CPE 15.
Screening C=CCn1c(SCc2c(C(=O)OC)sc(N)c2C(=O)OC)nnc1-c1ccc(Br)cc1 returned Measles CPE 3 and F-actin modifier -22.
Cc1ccc(-n2nnnc2SCC(=O)Nc2ncc(Cc3ccccc3Cl)s2)cc1 was read as Measles CPE 28.
For NC(=O)c1ccc(-n2nnnc2SCC(=O)Nc2ccc(N3CCOCC3)c(Cl)c2)cc1 the results were Measles CPE 32* and F-actin modifier 22.
For CC1=C(C)CC(C(=O)NNC(=O)c2csc(C)c2C)C(C(=O)O)C1 (stereo unspecified) the results were Measles CPE 18.
For Nc1ccc2nc(-c3cccnc3)[nH]c2c1 the results were Measles CPE 12.
`Cc1oc(C(C)(C)C)cc1C(=O)N1CCCC1C(=O)O` (stereo unspecified) gave Measles CPE 26* and F-actin modifier -12.
`COc1cc(OC)cc(-c2nnc(SCC(=O)N3CCCc4ccccc43)o2)c1` gave Measles CPE 35* and F-actin modifier -5.
For CCCNS(=O)(=O)c1ccc(OCC(=O)OC)cc1 the results were Measles CPE 39* and F-actin modifier 25.
For CCOc1ccc(CNC(=O)c2cc3oc4ccccc4c3n2C)cc1 the results were Measles CPE 89* and F-actin modifier 1.
O=C(O)c1ccccc1C(=O)N1CCN(c2ccccc2)CC1 was read as Measles CPE 45* and F-actin modifier -9.
Screening Cc1ccc(Nc2nnc(-c3ccc(N4CCOCC4)c([N+](=O)[O-])c3)c3ccccc23)cc1 returned Measles CPE 35*.
N#Cc1cc(C(=O)c2ccccc2OCC(=O)Nc2ccccc2)cn(C2CCCCC2)c1=O was read as Measles CPE 12.
CCC(C)NC(=O)COC(=O)c1oc2ccccc2c1CSc1ccc(Cl)cc1 (stereo unspecified) was read as Measles CPE 8.
Screening COc1ccc(CNC(N)=O)cc1OC returned Measles CPE 27 and F-actin modifier 11.
O=C(Nc1nncs1)c1cccnc1Cl was read as Measles CPE 17.
Cc1ccc(NC(=O)c2nc[nH]c2C(=O)Nc2ccc(C)cc2)cc1 was read as Measles CPE 59* and F-actin modifier 34.
`O=C(c1ccccc1)N1CCN(C(=O)c2ccccc2)CC1` gave Measles CPE 38* and F-actin modifier -3.
`Cc1noc(C)c1COC(=O)CCCc1nc2ccccc2s1` gave Measles CPE 3 and F-actin modifier 17.
For CCOC(=O)c1ccc(S(=O)(=O)Nc2cc(C(C)(C)C)no2)cc1 the results were Measles CPE 40* and F-actin modifier 3.
Cc1noc(C)c1S(=O)(=O)NCCN1CCN(c2ccccc2)CC1 was read as Measles CPE 7 and F-actin modifier -28.
For COc1cc(NC(=O)c2ccccc2)c(OC)cc1NC(=O)CN1CCOCC1 the results were Measles CPE 6 and F-actin modifier 22.
CC(=O)c1cccc(NC(=O)Cc2coc3cc4c(cc23)CCC4)c1 was read as Measles CPE 14.
`Cc1cc(C(=O)COC(=O)C2=NNC(=O)CC2)c(C)n1-c1cccc(C(F)(F)F)c1` gave Measles CPE 20 and F-actin modifier 5.
`O=C(c1ccc2snnc2c1)N1CCN(c2ccccc2)CC1` gave Measles CPE 3 and F-actin modifier -6.
CCOC(=O)C1C(c2cccc(F)c2)NC(=S)NC1(O)C(F)(F)F (stereo unspecified) was read as Measles CPE 11.
O=C(NCc1cccnc1)C1CC(=O)N(CCc2ccccc2)C1 (stereo unspecified) was read as Measles CPE 13 and F-actin modifier 3.
O=C(NN1C(=O)c2cc(Br)ccc2NC1c1cc(Br)cc(Br)c1O)c1ccncc1 (stereo unspecified) was read as Measles CPE 4.
Screening COc1ccccc1C1CC(c2c(-c3ccccc3)c3cc(Cl)ccc3[nH]c2=O)=NN1S(C)(=O)=O (stereo unspecified) returned Measles CPE 2 and F-actin modifier 7.
For Cn1c(=O)[nH]c(=O)c2c1ncn2CCN1CCOCC1 the results were Measles CPE 0 and F-actin modifier -16.
Screening O=C(O)CCC(=O)NNC(=O)c1cccc(Br)c1 returned Measles CPE 59*.
For C/C(=N\NC(=O)C1CC1(C)c1ccccc1)c1ccco1 (stereo unspecified) the results were Measles CPE 71*.
For COc1cc2cc(CN(Cc3cccnc3)C(=O)NCc3ccccc3)c(=O)[nH]c2cc1OC the results were Measles CPE 48* and F-actin modifier 30.
`Cn1c(N)c(C(=O)c2ccc(F)cc2F)c(=O)n(C)c1=O` gave Measles CPE 17.
For COc1cccc(CNc2cc(CSc3ccc(Cl)cc3)nc(C)n2)c1 the results were Measles CPE 2.
O=C(CCc1ccc(S(=O)(=O)N2CCOCC2)cc1)Nc1nc(COc2ccccc2)cs1 was read as Measles CPE 8 and F-actin modifier 10.
Cc1ccc(-c2csc3nc(SCC(N)=O)n(Cc4ccccc4)c(=O)c23)cc1 was read as Measles CPE 17.
COc1ccc(Cl)cc1C(=O)NNC(=O)c1cccnc1 was read as Measles CPE 5 and F-actin modifier 32.
`CCOC(=O)N1CCN(C(=O)c2sc3nc(-c4ccc(F)cc4)cn3c2C)CC1` gave Measles CPE 20.
